TCR act = activators of T cell receptors; primary human leukocytes, anti-CD3, IL-2 HTRF, 48 h; 330,000 tested, under 10 active; Potency, µM (titrated, usually from 9.22 µM), for the others: at the highest dose activation of IL-2 secretion, hits mostly activators; AID 504894; note: % of control where 0% means no effect
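Primary human leukocytes receive a-CD3 beads and test compound and are incubated 48 hr. Secreted IL-2 is then assayed by HTRF, measuring 665nm acceptor emission after 320nm excitation of the europium donor.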
BRCA1 expr act = increases BRCA1 expression; Potency, µM (top dose mostly 46.1 µM), inactives show at the highest dose activation, most hits filed as activators; 1.1% of 380,000 active; MCF7-BRCA1-FFLuc reporter, luminescence, 48 h; response scale: scaled: vehicle 0%, 10 µM genistein 100%; AID 624202; note: potency is the fitted concentration of half-maximal effect; nearly all actives have a fitted effect of over 80% in size
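Reporter cells (MCF7, BRCA1 promoter-firefly luciferase) received library compounds across a concentration series for 48 h. End-point luminescence was measured and concentration-effect curves derived after normalization.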
IL2 activator = IL-2 activation. IL-2 activation reporter assay, cell-based qHTS; stimulated with anti-CD3/CD4/CD28 beads; in transgenic mouse T cells. activation, % (series mostly up to about 46 µM). 0.065% of 360,000 active. AID 652025; in the data active = activation above about 50%; inconclusive = mostly about 30% to 49%; note: 0% is about no effect
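First, unstimulated transgenic mouse T cells were exposed to compound for 60 min. Next, anti-CD3/anti-CD4-coated beads with anti-CD28 were added. Finally, after 18 h at 37 degrees C, EGFP and DsRed were imaged.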
Mito fusion act = mitochondrial division inhibition or fusion activation. Potency, µM (highest dose often 46.1 µM), for the others: top-dose growth rescue (activation), usual class: activators. 0.23% of 320,000 active. S. cerevisiae fusion-defective mutant growth rescue, CellTiterGlo 48 h; note: potency is the fitted concentration of half-maximal effect; % of control where 0% means no effect; nearly all actives have a fitted effect of over 45% in size
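Read-out: ATP-based luminescence (CellTiterGlo, 10 min ambient) reporting growth of fusion-defective ts yeast after 48 hours at 37C on glycerol/ethanol YPEG medium in the presence of compound.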
p53 reactivation = re-activators of mutant p53; H1299 p53-A138V BP100-luciferase reporter, luminescence, 24 h; Potency, µM (series often up to 92.2 µM), for the others: at the top dose activity change, positive = activation, usual class: activators; 0.063% of 320,000 active; AID 504706; note: potency is the fitted concentration of half-maximal effect; % of control where 0% means no effect; nearly all actives have a fitted effect of over 45% in size
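p53-null H1299 cells stably carrying temperature-sensitive p53-A138V and a BP100-luciferase reporter were pinned with compounds (4-point, 1:5 series) and held 24 hrs at 37 deg C. Luminescence was read 10 min after detection reagent.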
* = called active by the depositor; ? = inconclusive; . = not tested or not shown; [ ] = dose if it differs, or a comment. Sampled rows, rich in hits. Any-hit rate of the full collection: about 1.3%. Unless noted, calls come from the whole dose curve; as a rule, active = well fitted curve in the direction sought with a large enough effect; inconclusive = small, poorly fitted or top-dose-only effect, or another doubt; inactive = no such curve, though single readings can be large; an effect the other way counts as inactive or inconclusive.

SMILES | TCR act | BRCA1 expr act | IL2 activator | Mito fusion act | p53 reactivation
N=c1c(S(=O)(=O)c2ccc(Cl)cc2)cc2c(=O)n3ccccc3nc2n1CCc1ccccc1 | . | . | . | 2% | 6%
CCc1cc(Cn2nc(-c3ccccc3)cc2C(=O)NCc2cccs2)on1 | 5% | -50% | -1 | 13µM* | -10%
CC(=O)c1ccc(NC(=O)Nc2ccc3c(c2)nc(C)n3C)cc1 | -4% | 3.5µM* | -2 | 2% | 10%
O=C(CSc1ccccc1)Nc1ccc(N2CCOCC2)cc1 | 0% | ? | -1 | -2% | ?
CCc1cccc(NC(=O)c2sc3nc4n(c(=O)c3c2C)CCC4)c1 | 8% | 13µM* | -2 | ? | 24%
O=C(NCCn1ccc2ccccc21)c1ccc2c(c1)OCO2 | -1% | 2.5µM* | -3 | -8% | ?
Cc1cccc(N=c2c([N+](=O)[O-])nn(-c3ccc(Cl)cc3)n2O)c1 | -1% | 0% | -1 | -2% | ?
Cc1cc(N2CCCCC2)nc(SCC(=O)c2ccccc2)n1 | . | 10µM* | -2 | 7% | ?
Cc1ccc(OCC(=O)Nc2nnc(C3CCCO3)s2)c(Br)c1 (stereo not given) | 0% | -15% | 0 | -3% | 21%
O=C(N/N=C/c1ccco1)Nc1ccccc1 | 0%[46.1 µM] | 6.3µM* | -2 | -3% | ?
COc1ccc(NC(=O)CSc2nc3c(oc4ccccc43)c(=O)n2-c2ccccc2)cc1OC | . | 6% | . | . | .
CCc1ccc(NC(=O)[C@H](Cc2ccccc2)N2Cc3ccccc3C2=O)cc1 | . | 2% | . | . | .
O=C1/C(=C/c2cccs2)Cc2ccccc21 | -4%[46.1 µM] | ? | 1 | 3% | 40µM*
COc1ccccc1C1=NC(c2ccc(F)cc2)N=C1C (stereo not given) | -3% | 13µM* | -3 | ? | 17%
CCNC(=O)Nc1nc2ccccc2s1 | -1% | 3.2µM* | -2 | -2% | 14%
CC(C)C(=O)N1CCN(c2nc3ccc(Cl)cc3s2)CC1 | 3% | 5µM* | 2 | 0% | 6%
C(=C\c1ccnc2ccccc12)/c1ccc(-[n+]2cc[n+](-c3ccc(/C=C/c4ccnc5ccccc45)cc3)cc2)cc1 | . | -37% | . | . | .
Cc1ccc(S(=O)(=O)N2CCN(c3nc(-c4cccs4)nc4ncccc34)CC2)cc1 | . | 25% | . | . | .
CCN(CC)CCn1c(NCc2ccc(C)o2)nc2ccccc21 | 4% | -1% | 1 | -4% | 2%
COc1ccc2nc(NC(=O)c3ccco3)sc2c1 | 3% | ? | 0 | 19% | 8%
CC1CCCCN1C(=O)COC(=O)c1cc(Cl)c2c(c1)OCO2 (stereo not given) | 5% | 11µM* | -4 | 9% | 18%
c1ccc(CCc2nc(-c3cccnc3)no2)cc1 | -1% | 10µM* | -1 | 9% | ?
O=C(NCC1CCCO1)Nc1cc(Cl)cc(Cl)c1 (stereo not given) | 0% | 3% | 1 | 4% | 2%
CC(=O)c1ccc2c(c1)Cc1cc(C(C)=O)ccc1-2 | 10%[46.1 µM] | 2µM* | 5 | 0% | ?
Cc1nn(-c2nc3ccccc3s2)c(N)c1-c1ccccc1 | -5% | ? | 0 | 15% | 22µM*
SMILES | TCR act | BRCA1 expr act | IL2 activator | Mito fusion act | p53 reactivation
COC(=O)C1=C(C)NC(C)=C(C(=O)OC)C1c1ccc(-c2cccc([N+](=O)[O-])c2)o1 | 2% | -32% | 0 | 1% | -5%
COc1cc(OC)c(OC)cc1/C=C1/Cc2ccccc2C1=O | 2% | -56% | 126* | 8% | -2%
CCCN1CNc2c(c(=O)[nH]c(=S)n2CCC(C)(C)C)C1 | . | 0% | . | . | .
O=C(Cc1cccs1)NCc1cccc(CNC(=O)Cc2cccs2)c1 | 10% | 13% | 1 | -4% | 0%
CC(=NO)c1ccc2c(c1)Cc1cc([N+](=O)[O-])ccc1-2 | 3% | 5.6µM* | -5 | . | .
CC(=O)c1cnc2c(-c3ccc(Cl)cc3)cnn2c1C | -1%[46.1 µM] | 3.5µM* | 0 | 0% | ?
COc1ccc(/C=C2\SC(N3CCCCC3)=NC2=O)cc1OC | -4% | 14% | 0 | -4% | 5%
CN(N=O)c1ccc(/C=C/c2ccccc2)cc1 | . | 5.6µM* | . | . | .
O=C(CNC(=O)c1ccccc1)N/N=C/c1cccs1 | -6% | 43% | -1 | 1% | 0%
